From PubChem BioAssay (NCI)
This is part of a sample that, as a whole, favours compounds with a hit. Of some 83,000 tested, about 20% had one in any assay.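 Interpretation: 100, growth as untreated; towards 0, rising growth inhibition; 0, no net growth; 0 to -100, cell death. Compounds scoring below 10 were considered active.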 Values without a mark were called inactive. Activity calls are given as the source filed them.

How the values were obtained:
Experiment in all cases: NCI-60 one-dose screen, 48 h (100 = growth as untreated, 0 = no growth, -100 = all killed)
HCT-15 colon = settings: 10 µM unless noted
HT29 colon = settings: 10 µM unless noted
SNB-75 CNS = settings: 10 µM unless noted
SNB-19 CNS = settings: 10 µM unless noted
U251 CNS = settings: 10 µM unless noted
PC-3 prostate = settings: 10 µM unless noted
SK-MEL-5 melanoma = settings: 10 µM unless noted
UACC-62 melanoma = settings: 10 µM unless noted
LOX IMVI melanoma = settings: 10 µM unless noted
SK-MEL-28 melanoma = settings: 10 µM unless noted
SK-MEL-2 melanoma = settings: 10 µM unless noted
EKVX NSCLC = settings: 10 µM unless noted
SN12C renal = settings: 10 µM unless noted
UO-31 renal = settings: 10 µM unless noted
ACHN renal = settings: 10 µM unless noted
CAKI-1 renal = settings: 10 µM
A498 renal = settings: 10 µM unless noted
CCRF-CEM leukemia = settings: 10 µM unless noted
MOLT-4 leukemia = settings: 10 µM unless noted
TK-10 renal = settings: 10 µM unless noted

| Structure (SMILES) | growth (HCT-15 colon) | growth (HT29 colon) | growth (SNB-75 CNS) | growth (SNB-19 CNS) [%] | growth (U251 CNS) | growth (PC-3 prostate) | growth (SK-MEL-5 melanoma) | growth (UACC-62 melanoma) | growth (LOX IMVI melanoma) | growth (SK-MEL-28 melanoma) [%] | growth (SK-MEL-2 melanoma) | growth (EKVX NSCLC) [%] | growth (SN12C renal) [%] | growth (UO-31 renal) | growth (ACHN renal) | growth (CAKI-1 renal) | growth (A498 renal) | growth (CCRF-CEM leukemia) | growth (MOLT-4 leukemia) | growth (TK-10 renal) [%] |
| --- | --- | --- | --- | --- | --- | --- | --- | --- | --- | --- | --- | --- | --- | --- | --- | --- | --- | --- | --- | --- |
| COc1ccc(-c2nn(-c3ccc(NC(=O)c4cc(C(F)(F)F)cc(C(F)(F)F)c4)cc3)cc2-c2ccncc2)cc1Cl | 46% | 53.7% | 72.5% | 85.7 | 52.7% | 45.1% | 69.1% | 55.6% | 46.4% | 79.9 | 89.9% | 70.3 | 77.2 | 44.6% | 61.9% | 41.2% | 45.8% | 59% | 62.2% | – |
| O=C(O)c1cccc(S(=O)(=O)c2ccccc2)c1 | 99.4% | 104% | 84.2% | 110 | 108% | 100% | 97% | 101% | 99% | 98.9 | 104% | 92.6 | 102 | 96.1% | – | – | 98.5% | 103% | 99.6% | 93.2 |
| CCn1c(C)nc([N+](=O)[O-])c1Sc1nc(N)nc2nc[nH]c12 | 40.7% | 29.3% | 44.7% | 95.1 | 55.1% | 52.7% | 59.2% | 1.74% (active) | 7.51% (active) | 81.3 | 40.5% | 38.9 | 33 | 37.5% | – | – | 57% | 11.8% | 14.3% | 34.5 |
| O=C(Nc1ccc(-n2ccc3c(NC(=O)c4ccccc4)ncnc32)cc1)c1ccc(Cl)c(C(F)(F)F)c1 | 3.27% (active) | -50.6% (active) | 66.5% | 24.7 | -62.9% (active) | 29.1% | 26.3% | 5.8% (active) | -9.6% (active) | 62.5 | 34.7% | 47.7 | 22 | 32.7% | 27.6% | 34.8% | 80.1% | 7.36% (active) | 4.17% (active) | – |
| CCC1(C(N)=O)CC2C=CC1CC2 (configuration not stated) | 109% | 106% | 95.9% | 90.2 | 110% | 103% | 98.7% | 104% | 96.2% | 125 | 124% | 115 | 118 | 90.8% | 107% | 96.6% | 95.7% | 127% | 111% | – |
| O=S(=O)(CCN1CCOCC1)Nc1cncc(-c2ccc3ncnc(Nc4ccc(F)c(Cl)c4)c3c2)c1 | 84.6% | 73.6% | 56.3% | 61 | 68.9% | 53.2% | 95.4% | 77.5% | 56.6% | 81.7 | 81.5% | 44.7 | 66.7 | 51.9% | 45.2% | 72.3% | 73.1% | 57.1% | 71.7% | – |
| Nc1nccc2c1ccn2-c1cccc(NC(=O)c2ccc(N3CCOCC3)c(C(F)(F)F)c2)c1 | 9.8% (active) | -47.2% (active) | 23.8% | 31.9 | 8.89% (active) | 18% | -43.7% (active) | 13.8% | 5.35% (active) | 47.3 | -6.68% (active) | 44.4 | 25.6 | 7.5% (active) | 13.3% | -0.708% (active) | -12.9% (active) | 7.34% (active) | 9.73% (active) | – |
| C=CC(=O)Nc1cccc(Nc2nc(Nc3ccc(OCCOC(F)F)cc3)ncc2F)c1 | 22.4% | 33.8% | 4.93% (active) | 55.7 | 30.1% | 40.7% | 79.6% | 24.1% | 18% | 68 | 0.225% (active) | 67.6 | 22 | 6.93% (active) | 4.89% (active) | 11.3% | -35.4% (active) | 24.8% | 33.5% | – |
| CN(CCNCc1ccccn1)CCNCc1ccccn1 | 9.87% (active) | 7.47% (active) | 12.9% | 44.7 | 11% | 5.04% (active) | -31.7% (active) | 4.5% (active) | 9.32% (active) | 10.7 | -2.1% (active) | 23.8 | 27.9 | -11.8% (active) | 0.79% (active) | -42% (active) | -91.9% (active) | 10.7% | 1.98% (active) | – |
| CSc1ccc(C(=O)C[n+]2cccc(C)c2)cc1 | 103% | 99.8% | 90.7% | 97.8 | 101% | 96% | 100% | 95.1% | 103% | 105 | 110% | 100 | 99.9 | 97.4% | 112% | 102% | 86.7% | 99.8% | 97% | – |
| O=C(O)c1cccc2oc(-c3ccccc3O)nc12 | 34.1% | 36.1% | 74.7% | 67.8 | 45.6% | 47.8% | 58.1% | 65% | 4.75% (active) | 77.9 | 71.2% | 45 | 57.5 | 54.3% | 57.9% | 42.3% | 47.8% | 31.3% | 66.4% | – |
| CCN(CC)CCN1C(=O)c2c(c3c4ccccc4[nH]c3c3[nH]c4ccccc4c23)C1=O | 59.4% | 46.5% | 80% | 80.3 | 87.9% | 82.5% | 94.3% | 87.2% | 82.3% | 96.3 | 101% | 80.3 | 79.1 | 71.3% | 62% | 87.9% | 67.7% | 78.8% | 34.8% | – |
| CN1C(=O)C2(NN=C(c3cccc4ccccc34)S2)c2ccccc21 (configuration not stated) | 28.3% | 50.8% | 73.4% | 33.7 | 9.26% (active) | 19.7% | 41.8% | 17.2% | 31.3% | 32.4 | 37.1% | 24 | 31.5 | 18.5% | 30.5% | 25.7% | 47% | 9.4% (active) | 2.9% (active) | – |
| CCOC(=O)c1[nH]c(-c2ccc(Cl)cc2)cc1-c1cccnc1 | 21.8% | 6.32% (active) | -1.8% (active) | 52.9 | 20.8% | 14% | 27.1% | 38.8% | 48.5% | 47.8 | 39.5% | 24.3 | 43.6 | 21% | 35.7% | 28.3% | -9.26% (active) | 9.2% (active) | 11.7% | – |
| CC1OC(n2c3ccccc3c3c4c(c5c6ccccc6[nH]c5c32)C(=O)N(CCN[C@@H]2CCC[C@H]2N)C4=O)CC(O)C1O (some centres not stated) | 70.2% | 0.0923% (active) | 12.5% | 14.8 | 7.39% (active) | 9.72% (active) | -48.6% (active) | 17.9% | 0.411% (active) | 45.3 | 47.1% | 23.3 | 13.7 | 63.3% | 25% | 78.6% | 48.3% | 13.2% | 2.71% (active) | – |
| O=C1OC(N(Cc2ccc(Cl)cc2)c2ccccc2)c2ccccc21 (configuration not stated) | 104% | 87.4% | 115% | 96.7 | 100% | 98.2% | 101% | 93.9% | 98.9% | 111 | 94.4% | 102 | 94.6 | 94.5% | 108% | 103% | 90.1% | 92.2% | 81.9% | – |
